Calls of active or inactive are those of the source.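 How the source made its calls: active means Gaucher patient macrophages show a phagocytic index close to or matching that of healthy macrophages; inactive means the rest.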

A short description of this assay: Extended Characterization of Activators of N370S glucocerebrosidase as a Potential Chaperone Treatment of Gaucher Disease: Phagocytosis Index. Conditions: Gaucher iPSC macrophages, phagocytosis of fluorescent E. coli particles. The source says: Glucocerebrosidase (GCase) catalyzes the hydrolysis of beta-glucocerebroside (GC) to glucose and ceramide in lysosomes. Mutations in the glucocerebrosidase gene result in Gaucher disease, an autosomal recessive lysosomal storage disorder. Many of the mutations encountered in patients with Gaucher disease are missense alterations that may cause misfolding, decreased stability and/or mistrafficking of this lysosomal protein. […] These inhibitors include iminosugar analogs and other inhibitors that were discovered as part of previous work. However, the enhancement of enzyme activity by the chaperone action of an enzyme inhibitor must be balanced against the direct inhibition of the enzyme. […] In this extended characterization of our probe, we have further characterized the activity of probes in relevant models of Gaucher disease. This assay examine phagocytosis in patient-derived macrophages following compound incubation. NIH Chemical Genomics Center [NCGC] NIH Molecular Libraries Probe Production Centers Network [MLPCN] MLPCN Grant: MH086442 Assay Submitter (PI): Ellen Sidransky, NHGRI
HMacs and iMacs, plated in black 96-well clear bottom plates, were treated, washed and incubated for 2 hrs with 100 µl of fluorescein-labeled E. coli BioParticles (Vybrant Phagocytosis Assay, Invitrogen).
For `C#Cc1ccc(NC(=O)c2cnn3c(C)cc(C)nc23)cc1`, the outcome is “active; similar to control”.
